This is a sample that favours compounds with a hit; in the whole collection about 3.9% have one here.
TGFb SMAD3 inh – qHTS for Inhibitors of TGF-b. HepG2 CAGA-GFP TGF-b/SMAD3 reporter, GFP fluorescence, 18 h; TGF-beta stimulated, 500 pg/mL final. Potency, µM (doses to about 46.1 µM), for inactives: at the top dose activity, negative = inhibition, usual class: inhibitors. 410,000 compounds, 1.2% hits. AID 588855, 2011; also: % is scaled to controls: 0 for no effect and ±100 for the full control effect; nearly all actives have a fitted effect of over 65% in size
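HEPG2 CAGA-GFP cells (1000/well, DMEM with 1% FBS) were pre-incubated 2 h at 37 degrees C, given compound by pin tool, then stimulated with TGF-beta at 500 pg/mL final for 18 h before per-cell GFP fluorescence imaging.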
HT1080-NT tox – qHTS for induction of synthetic lethality in tumor cells producing 2HG: qHTS for the HT-1080-NT fibrosarcoma cell line; HT-1080-NT fibrosarcoma viability, CellTiter-Glo ATP luminescence, 48 h; 360,000 compounds, 1.6% hits; Potency, µM (top dose mostly 46.1 µM), for the others: at the top dose activity, negative = less viability, most hits filed as cytotoxic;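 also: NT is the 2HG producing partner of a matched IDH1 knockdown line; 0% = DMSO-treated cells and -100% = media-only wells without cells; nearly all actives have a fitted effect of over 55% in size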
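Fibrosarcoma NT cells, 750 per well in 5% FBS RPMI, were exposed to compound for 48 hours. Viability: CellTiter-Glo luminescence.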
ATXN viability – Viability Counterscreen for Primary qHTS for Inhibitors of ATXN expression; S2 cells (HEK-293 line with an ATXN2-luciferase reporter) viability, CellTiter-Fluor protease fluorescence, 24 h; Potency, µM (series often up to 56.7 µM), actives largely listed as cytotoxic; 400,000 compounds, 0.49% hits; AID 651635, 2014; also: nearly all actives have a fitted effect of over 40% in size
ATXN2 expr inh – Primary qHTS for Inhibitors of ATXN expression; 360,000 compounds, 0.72% hits; Potency, µM (highest dose often 57 µM), inactives show top-dose activity change, negative = inhibition, usual class: inhibitors; HEK-293 ATXN2-luciferase reporter, luminescence, 24 h; also: % is scaled to controls: 0 for no effect and ±100 for the full control effect; nearly all actives have a fitted effect of over 55% in size
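ATXN2-luciferase reporter cells (luciferase flanked by upstream and downstream ATXN2 gene portions) were treated 24 h at 37 °C with compounds at up to 57 uM. SteadyGlo luminescence gave expression; GF-AFC fluorescence gave viability.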
HepG2 viability – qHTS for Inhibitors of TGF-b: Cytotox Counterscreen; AID 588856, 2011; 410,000 compounds, 0.76% hits; HepG2 CAGA-GFP viability, ATP luminescence, 18 h; Potency, µM (highest dose often 46.1 µM), for the others: at the highest dose activity change, negative = cytotoxicity, hits mostly cytotoxic
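CellTiter-Glo luminescence gave cytotoxicity after 18 hours at 37 degrees C. The cells were HepG2 CAGA-GFP in 1% FBS DMEM, stimulated with 500 pg/mL TGF-beta after compound addition. %Activity was normalised to no-cell wells (complete cell-killing) and DMSO (no toxicity), and curves were fitted and classified.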
HT1080 IDH1KD tx – qHTS for induction of synthetic lethality in tumor cells producing 2HG: qHTS for the HT-1080-IDH1KD cell line | 360,000 compounds, 2% hits | HT-1080 IDH1 knockdown viability, ATP luminescence, 48 h | Potency, µM (titrated, usually from 46.1 µM), for the others: at the top dose activity, negative = toxicity, most hits filed as cytotoxic;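 also: 0% = DMSO wells and -100% = cell-free medium wells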
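Assay cells: HT-1080 with IDH1 knockdown, 750 per well, RPMI/5% FBS. Exposure: 48 h at 37 °C following 2 h pre-incubation. Read: CellTiter-Glo luminescence; fitted concentration-response, curve class assigned.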
* = called active by the depositor; i = inactive; ? = inconclusive; · = not tested or not shown; [ ] = another dose, or the depositor's remark. Calls follow the shape of the dose curve; as a rule, active = well fitted curve in the direction sought with a large enough effect; inconclusive = small, poorly fitted or top-dose-only effect, or another doubt; inactive = no such curve, though single readings can be large; an effect the other way counts as inactive or inconclusive. Potency is read from the fitted curve at half-maximal effect.

SMILES | TGFb SMAD3 inh | HT1080-NT tox | ATXN viability | ATXN2 expr inh | HepG2 viability | HT1080 IDH1KD tx
COc1cc(OC)c(NS(=O)(=O)c2c(C)nc3sc(C)cn3c2=O)cc1Cl | -20.0% | · | · | · | -10.7% | ·
Nc1ccc(C(=O)N/N=C/c2cn(Cc3ccccc3)c3ccccc23)cc1 | 2.82µM* | -16.8% | i | -18.3% | -0.5% | ?
O=C1C=C(c2ccc3c(c2)OCO3)C[C@@H](c2ccc3c(c2)OCO3)C1 | -1.5% | 0.4% | i | 11.7% | -1.6% | 0.5%
COc1cccc(N2CCN(C(=O)c3[nH]c(C)c(C(C)=O)c3C)CC2)c1 | 2.2% | 7.08µM* | i | -13.9% | -10.0% | 5.62µM*
COc1ccc([C@@]23Oc4cc(OC)cc(OC)c4[C@]2(O)[C@H](O)[C@H](C(=O)N(C)C)[C@H]3c2ccccc2)cc1 | -114.6% | ? | ? | -77.5% | -3.7% | 0.164µM*
CCOc1ccc(NC(=O)CN(C)C(=O)CSCc2cccc(C)c2)cc1OCC | -8.3% | 3.2% | i | -6.6% | -1.8% | 1.1%
COc1cccc(C(=O)NCCc2csc(-c3ccc(Cl)cc3)n2)c1 | 12.6µM* | · | ? | ? | -28.5% | ·
O=C(COc1ccccc1)Nc1ccc2nc(SCC(=O)N3CCOCC3)sc2c1 | 0.0% | · | · | · | -0.7% | ·
Cc1cccc(N2CCN(C(=O)CN3C(=O)CSc4c3c(C)nn4-c3ccccc3)CC2)c1C | ? | · | i | 4.6% | 1.1% | ·
COCCOC(=O)c1[nH]c2c(c1C)C(=O)CC(c1ccco1)C2 (stereo not given) | ? | 2.31µM* | ? | 9.8% | -14.8% | 1.64µM*
CCCN1C(C(=O)c2ccccc2)=C(OC(=O)c2ccc(F)cc2)c2ccccc2S1(=O)=O | 17.8µM* | · | · | · | -56.2% | ·
CC(=O)OCC(=O)[C@@]12OC(C)(C)O[C@H]1C[C@H]1[C@@H]3C[C@H](F)C4=CC(=O)C=C[C@]4(C)[C@@]3(F)[C@@H](O)C[C@@]12C | · | · | · | -16.9% | · | ·
O=C(Nc1cccc(S(=O)(=O)N2CCCCC2)c1)c1ccc([N+](=O)[O-])o1 | ? | 10.3µM* | ? | ? | -59.0% | 5.17µM*
Cc1ccc(Cl)cc1N1CCN(C(=O)c2ccc3c(c2)N(Cc2ccc(F)cc2)CCS3)CC1 | -2.7% | · | i | -31.6% | 0.0% | ·
COc1ccccc1NC(=O)c1cc2c(CO)cnc(C)c2oc1=Nc1cccc(C(N)=O)c1 | -12.8% | -1.6% | 14.1µM* | · | -13.7% | 2.2%
COc1ccc(-c2cc3ccc(O)c(CN4CCCCC4C)c3oc2=O)cc1OC (stereo not given) | 2.1% | · | · | 8.6% | 6.5% | ·
CCCCCCN1C[C@H](n2cc(COC(=O)c3ccccc3)nn2)[C@@H](O)C[C@@H]1c1ccccc1 | ? | 1.7% | ? | 0.0% | -92.8% | 5.1%
COc1ccc(CN2C(=O)C(C)Nc3ncnc(N4CCN(c5ccccc5)CC4)c32)cc1 (stereo not given) | -4.9% | -4.8% | i | -1.9% | -11.6% | -4.1%
S=C(NCCCc1cnc[nH]1)NCCCN(Cc1ccc(Cl)cc1)c1cc(-c2ccccc2)ccn1 | ? | · | · | · | -93.7% | ·
COc1cc(OC)cc(C(=O)N/N=C\c2ccoc2)c1 | -9.0% | 3.66µM* | i | -3.1% | -7.6% | 5.8µM*
COc1ccc(-n2cc(CNCCc3nc(C)cc(C)n3)c(-c3ccccc3Cl)n2)cc1 | ? | 16.4µM* | ? | -27.5% | -35.0% | 16.4µM*
Cc1ccc2nc(-c3ccc(NC(=O)CSc4ccccc4)cc3)[nH]c2c1 | -17.6% | ? | i | -0.7% | -63.0% | 12.6µM*
CC(=O)c1c(C)[nH]c(C(=O)CSc2nnc(-c3ccco3)n2Cc2ccccc2)c1C | 1.2% | -1.4% | i | -19.2% | -16.8% | -20.5%
CC(=O)N1CCc2c(sc3c2c(=O)n(Cc2ccccc2)c(=O)n3Cc2cccc(Cl)c2)C1 | -9.1% | · | i | -19.0% | -30.7% | ·
O=S(=O)(c1ccccc1)N1CCC(O)(CSc2ccc(F)cc2)CC1 | 0.0% | -10.3% | ? | ? | -16.6% | 18.4µM*
